Reference: PubChem BioAssay AID1159580 (chemical genetic matrix, 2015)
Out of some 5,500 compounds screened, about 2,000 (36%) were called active. Inconclusive results (about 18%) are left out. This is one part of the list. Values without a mark were called inactive. No stated cut-off is given here; in the data, active means normalized growth mostly below about 0.91 (no sharp cut-off); inconclusive means no clear call, values can overlap the other calls; inactive means mostly above about 0.92.

Test: chemical genetic growth profiling, strain panel (AID 1159580);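 further: tested at 20 µM; growth read once vehicle control cultures reached saturation at 30 °C; 1 = growth at the plate median or of vehicle wells; lower values mean less growth of the strain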
Settings: S. cerevisiae deletion strains, growth OD

SMILES: CC(CCC(=O)O)[C@H]1CCC2C3CC[C@@H]4C[C@H](O)CC[C@]4(C)C3C=C[C@@]21C (some centres not stated)
- normalized growth (locus YAL021C, strain ccr4, active compounds read low): 0.968
- normalized growth (locus YAL026C, strain drs2, active compounds read low): 0.907 (active)
- normalized growth (locus YAL030W, strain snc1, active compounds read low): 1.01
- normalized growth (locus YBL061C, strain skt5, active compounds read low): 1.01
- normalized growth (locus YBR009C, strain hhf1, active compounds read low): 0.964
- normalized growth (locus YBR023C, strain chs3, active compounds read low): 0.95
- normalized growth (locus YBR171W, strain sec66, active compounds read low): 0.976
- normalized growth (locus YBR231C, strain swc5, active compounds read low): 1.02
- normalized growth (locus YBR279W, strain paf1, active compounds read low): 0.972
- normalized growth (locus YCL011C, strain gbp2, active compounds read low): 0.994
- normalized growth (locus YCL016C, strain dcc1, active compounds read low): 0.962
- normalized growth (locus YCL061C, strain MRC1, active compounds read low): 0.989
- normalized growth (locus YCL069W, strain vba3, active compounds read low): 0.997
- normalized growth (locus YCR088W, strain abp1, active compounds read low): 1.02
- normalized growth (locus YDL005C, strain med2, active compounds read low): 0.992
- normalized growth (locus YDL040C, strain nat1, active compounds read low): 1.01
- normalized growth (locus YDR001C, strain nth1, active compounds read low): 1.01
- normalized growth (locus YDR069C, strain doa4, active compounds read low): 1
- normalized growth (locus YDR137W, strain rgp1, active compounds read low): 0.501 (active)
- normalized growth (locus YDR159W, strain sac3, active compounds read low): 0.948
- normalized growth (locus YDR195W, strain ref2): 1.2 [resistant] (active)
- normalized growth (locus YDR297W, strain sur2, active compounds read low): 1
- normalized growth (locus YDR334W, strain swr1, active compounds read low): 0.991
- normalized growth (locus YDR335W, strain msn5, active compounds read low): 0.969
- normalized growth (locus YDR392W, strain spt3, active compounds read low): 0.485 (active)
- normalized growth (locus YEL003W, strain gim4, active compounds read low): 0.968
- normalized growth (locus YEL037C, strain rad23, active compounds read low): 0.995
- normalized growth (locus YEL061C, strain CIN8 (second series), active compounds read low): 1.01
- normalized growth (locus YER015W, strain faa2, active compounds read low): 1.01
- normalized growth (locus YER016W, strain bim1, active compounds read low): 0.999
- normalized growth (locus YER111C, strain swi4, active compounds read low): 1
- normalized growth (locus YER155C, strain BEM2 (second series), active compounds read low): 1.08
- normalized growth (locus YFR010W, strain ubp6, active compounds read low): 0.987
- normalized growth (locus YGL167C, strain pmr1, active compounds read low): 0.989
- normalized growth (locus YGL173C, strain kem1, active compounds read low): 0.812 (active)
- normalized growth (locus YGL227W, strain vid30, active compounds read low): 1.03
- normalized growth (locus YGL240W, strain doc1, active compounds read low): 0.982
- normalized growth (locus YGL253W, strain hxk2, active compounds read low): 0.955
- normalized growth (locus YHR013C, strain ard1, active compounds read low): 0.973
- normalized growth (locus YHR027C, strain rpn1, active compounds read low): 0.996
- normalized growth (locus YHR142W, strain chs7, active compounds read low): 0.839 (active)
- normalized growth (locus YJL092W, strain hpr5, active compounds read low): 0.986
- normalized growth (locus YJL095W, strain BCK1 (second series), active compounds read low): 1
- normalized growth (locus YJL115W, strain asf1, active compounds read low): 1.01
- normalized growth (locus YJL129C, strain trk1, active compounds read low): 0.879
- normalized growth (locus YJL154C, strain vps35, active compounds read low): 1.03
- normalized growth (locus YJL164C, strain tpk1, active compounds read low): 0.899 (active)
- normalized growth (locus YJL166W, strain qcr8, active compounds read low): 0.894 (active)
- normalized growth (locus YJL187C, strain SWE1, active compounds read low): 0.972
- normalized growth (locus YKL160W, strain elf1, active compounds read low): 0.881 (active)
- normalized growth (locus YKR026C, strain gcn3, active compounds read low): 1.03
- normalized growth (locus YKR091W, strain srl3, active compounds read low): 1.01
- normalized growth (locus YLL001W, strain dnm1, active compounds read low): 1
- normalized growth (locus YLL026W, active compounds read low): 1.01
- normalized growth (locus YLL041C, strain sdh2, active compounds read low): 1
- normalized growth (locus YLR027C, strain aat2, active compounds read low): 0.944
- normalized growth (locus YLR221C, strain rsa3, active compounds read low): 0.898 (active)
- normalized growth (locus YLR258W, strain gsy2, active compounds read low): 0.998
- normalized growth (locus YLR262C, strain YPT6 (second series), active compounds read low): 0.532 (active)
- normalized growth (locus YLR320W, strain mms22, active compounds read low): 0.742 (active)
- normalized growth (locus YLR342W, strain FKS1, active compounds read low): 0.968
- normalized growth (locus YLR357W, strain rsc2, active compounds read low): 1.13
- normalized growth (locus YLR370C, strain arc18, active compounds read low): 0.955
- normalized growth (locus YLR384C, strain iki3, active compounds read low): 1.03
- normalized growth (locus YML120C, strain ndi1, active compounds read low): 0.861 (active)
- normalized growth (locus YMR058W, strain fet3, active compounds read low): 0.869 (active)
- normalized growth (locus YMR125W, strain sto1, active compounds read low): 1.11 [resistant] (active)
- normalized growth (locus YMR129W, active compounds read low): 1.02
- normalized growth (locus YMR205C, strain PFK2, active compounds read low): 0.966
- normalized growth (locus YMR231W, strain pep5, active compounds read low): 0.963
- normalized growth (locus YNL071W, strain lat1, active compounds read low): 0.792 (active)
- normalized growth (locus YNL209W, strain ssb2, active compounds read low): 0.99
- normalized growth (locus YNL248C, strain rpa49, active compounds read low): 0.904
- normalized growth (locus YNL322C, strain KRE1 (second series), active compounds read low): 1.04
- normalized growth (locus YNR049C, strain mso1, active compounds read low): 1
- normalized growth (locus YOR001W, strain rrp6, active compounds read low): 0.86 (active)
- normalized growth (locus YOR070C, strain gyp1, active compounds read low): 0.9 (active)
- normalized growth (locus YOR080W, strain dia2, active compounds read low): 0.997
- normalized growth (locus YOR083W, strain WHI5, active compounds read low): 0.85 (active)
- normalized growth (locus YOR106W, strain vam3, active compounds read low): 0.842 (active)
- normalized growth (locus YOR265W, strain rbl2, active compounds read low): 1.01
- normalized growth (locus YOR270C, strain vph1, active compounds read low): 0.808
- normalized growth (locus YOR290C, strain snf2, active compounds read low): 0.83 (active)
- normalized growth (locus YPL051W, strain arl3, active compounds read low): 0.817 (active)
- normalized growth (locus YPL078C, strain atp4, active compounds read low): 0.834 (active)
- normalized growth (locus YPL106C, strain sse1, active compounds read low): 1.22 [resistant] (active)
- normalized growth (locus YPL240C, strain hsp82, active compounds read low): 0.997
